Laboratory results as given in PubChem BioAssay (EPA / NIEHS).
Activity calls are given as the source filed them. The calls were made as follows: active = hit-call score of the fitted dose curve at least 0.9, where 1 is the maximum; inactive = score below 0.9.

Columns and labels:
[1] = read-out: Matrix Metallopeptidase 1 (MMP1), MMP1 (gene 4312); assay: BSK_hDFCGF_MMP1: BioMAP Diversity Plus: hDFCGF Assay for Matrix Metallopeptidase 1 (MMP1) Biomarker Activity (AID 2283064); settings: primary human foreskin fibroblasts; actives raise or lower the signal
Method in brief: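 MMP1 levels quantified by ELISA 24 h after dosing human dermal fibroblast cultures, with parallel SRB total-protein staining for overt cytotoxicity. Data fitted in both directions against DMSO baseline.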

[2] = read-out: Intercellular Adhesion Molecule 1 (ICAM1), ICAM1 (gene 3383); assay: BSK_KF3CT_ICAM1: BioMAP Diversity Plus: KF3CT Assay for Intercellular Adhesion Molecule 1 (ICAM1) Biomarker Activity (AID 2283067); settings: primary human keratinocytes with fibroblasts; actives raise or lower the signal
Method in brief: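 Cell-surface ICAM-1 was measured by ELISA 24 h after dosing primary human skin keratinocytes co-cultured with fibroblasts. Parallel SRB staining tracked overt cytotoxicity. Gain or loss of signal was fitted relative to DMSO.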

[3] = read-out: Interferon-gamma inducible Protein 10 (IP10), CXCL10 (gene 3627); assay: BSK_KF3CT_IP10: BioMAP Diversity Plus: KF3CT Assay for Interferon-gamma inducible Protein 10 (IP10) Biomarker Activity (AID 2283068); settings: primary human keratinocytes with fibroblasts; actives raise or lower the signal
Method in brief: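 Human keratinocyte plus foreskin fibroblast primary co-culture exposed to test chemical for 24 h; IP-10 measured by ELISA. Concentration-response fitted bidirectionally against DMSO control as baseline.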

[4] = BSK_KF3CT_SRB: Viability Assessment in the BioMAP Diversity Plus: KF3CT Assay (AID 2283069); settings: primary human keratinocytes with fibroblasts;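 also: total protein by sulforhodamine B staining as a cytotoxicity measure; read 24 h after compound addition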
Method in brief: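 Cytotoxicity was gauged by SRB staining (0.1% SRB, 10% TCA fixation, 560 nm) of parallel cultures at 24 h. The cells were primary human skin keratinocytes co-cultured with fibroblasts, and activity was fitted in both directions against DMSO.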

[5] = read-out: Interleukin-1 alpha (IL1a), IL1A (gene 3552); assay: BSK_KF3CT_IL1a: BioMAP Diversity Plus: KF3CT Assay for Interleukin-1 alpha (IL1a) Biomarker Activity (AID 2283070); settings: primary human keratinocytes with fibroblasts; actives raise or lower the signal
Method in brief: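 IL-1a was detected by ELISA 24 h after chemical treatment of a co-culture of human skin keratinocytes and foreskin fibroblasts. Gain or loss of signal was fitted against the DMSO baseline.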

[6] = read-out: TIMP metallopeptidase inhibitor 2 (TIMP2), TIMP2 (gene 7077); assay: BSK_KF3CT_TIMP2: BioMAP Diversity Plus: KF3CT Assay for TIMP metallopeptidase inhibitor 2 (TIMP2) Biomarker Activity (AID 2283071); settings: primary human keratinocytes with fibroblasts; actives raise or lower the signal
Method in brief: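 Chemicals were dosed onto human skin primary co-cultures of keratinocytes and foreskin fibroblasts, and TIMP-2 was measured by ELISA after 24 hours. Activity in either direction was fitted relative to DMSO.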

[7] = read-out: Transforming growth factor beta 1 (TGFb1), TGFB1 (gene 7040); assay: BSK_KF3CT_TGFb1: BioMAP Diversity Plus: KF3CT Assay for Transforming growth factor beta 1 (TGFb1) Biomarker Activity (AID 2283072); settings: primary human keratinocytes with fibroblasts; actives raise or lower the signal
Method in brief: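 KF3CT co-culture (keratinocytes + fibroblasts), 24 h exposure → TGF-b1 ELISA → bidirectional fit, DMSO = baseline. Parallel SRB total-protein staining (0.1% SRB, 10% TCA fixation, 560 nm) for cytotoxicity.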

[8] = read-out: C-C motif chemokine 2 (Homo sapiens) (UniProt P13500); assay: BSK_KF3CT_MCP1: BioMAP Diversity Plus: KF3CT Assay for Monocyte Chemoattractant Protein 1 (MCP1/CCL2) Biomarker Activity (AID 2283073); settings: primary human keratinocytes with fibroblasts; actives raise or lower the signal
Method in brief: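 ELISA read-out of MCP-1, 24 h post-dose, in primary human skin keratinocytes co-cultured with fibroblasts. Parallel SRB staining monitors cytotoxicity; changes fitted both directions relative to DMSO.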

[9] = read-out: Matrix Metallopeptidase 9 (MMP9), MMP9 (gene 4318); assay: BSK_KF3CT_MMP9: BioMAP Diversity Plus: KF3CT Assay for Matrix Metallopeptidase 9 (MMP9) Biomarker Activity (AID 2283074); settings: primary human keratinocytes with fibroblasts; actives raise or lower the signal;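 as to AC50: MMP9 protein level quantified by ELISA in the co-culture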
Method in brief: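 MMP-9 quantified by ELISA after 24 h chemical treatment of primary human skin keratinocyte/fibroblast co-cultures; gain or loss fitted against DMSO, with parallel SRB staining (0.1% SRB, 560 nm) for overt cytotoxicity.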

[10] = read-out: urokinase plasminogen activator (uPA), PLAU (gene 5328); assay: BSK_KF3CT_uPA: BioMAP Diversity Plus: KF3CT Assay for urokinase plasminogen activator (uPA) Biomarker Activity (AID 2283075); settings: primary human keratinocytes with fibroblasts; actives raise or lower the signal
Method in brief: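 ELISA read-out of uPA 24 h after dosing human skin keratinocytes co-cultured with foreskin fibroblasts. Signal change fitted both ways relative to DMSO; sulforhodamine B on parallel cultures marks overt cytotoxicity.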

CD40, CD40 (gene 958) = assay: BSK_LPS_CD40: BioMAP Diversity Plus: LPS Assay for CD40 Biomarker Activity (AID 2283076); settings: primary human HUVEC with PBMC; actives raise or lower the signal
Method in brief: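 In the LPS system of human endothelial cells with peripheral blood mononuclear cells, CD40 levels were read by ELISA 24 h post-treatment. Signal changes in either direction were fitted against the DMSO baseline, with parallel SRB protein staining.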

[11] = read-out: E-selectin (Homo sapiens) (UniProt P16581); assay: BSK_LPS_Eselectin: BioMAP Diversity Plus: LPS Assay for Eselectin Biomarker Activity (AID 2283077); settings: primary human HUVEC with PBMC; actives raise or lower the signal
Method in brief: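 E-selectin ELISA on LPS-stimulated endothelial cell/PBMC co-cultures, read 24 h post-treatment; gains and losses fitted against DMSO. Parallel SRB staining (0.1% SRB after 10% TCA fixation, 560 nm) flags overt cytotoxicity.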

[12] = read-out: Interleukin-8 (IL8), CXCL8 (gene 3576); assay: BSK_LPS_IL8: BioMAP Diversity Plus: LPS Assay for Interleukin-8 (IL8) Biomarker Activity (AID 2283078); settings: primary human HUVEC with PBMC; actives raise or lower the signal
Method in brief: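 ELISA read-out of IL-8 after 24 h chemical treatment of LPS-activated endothelial/PBMC human primary co-cultures. Changes either up or down relative to DMSO; overt cytotoxicity checked by sulforhodamine B staining in parallel wells.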

[13] = BSK_LPS_SRB: Viability Assessment in the BioMAP Diversity Plus: LPS Assay (AID 2283079); settings: primary human HUVEC with PBMC;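 also: total protein by sulforhodamine B absorbance as a cytotoxicity measure; measured one day after compound addition; fitted in both directions against DMSO so loss or gain of signal counts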
Method in brief: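 SRB viability endpoint: cells fixed with 10% TCA, stained with 0.1% SRB, read at 560 nm, 24 h post-dose. HUVEC/PBMC co-culture; signal change in either direction scored relative to DMSO.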

[14] = read-out: Interleukin-1 alpha (IL1a), IL1A (gene 3552); assay: BSK_LPS_IL1a: BioMAP Diversity Plus: LPS Assay for Interleukin-1 alpha (IL1a) Biomarker Activity (AID 2283080); settings: primary human HUVEC with PBMC; actives raise or lower the signal
Method in brief: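 Readout is IL-1a level by ELISA, 24 h post-dose, fitted as gain or loss relative to DMSO. System: LPS-activated human primary co-culture of vascular endothelium and peripheral blood mononuclear cells, with parallel SRB total-protein cytotoxicity.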

[15] = read-out: Monocyte Chemoattractant Protein-1 (MCP1), CCL2 (gene 6347); assay: BSK_LPS_MCP1: BioMAP Diversity Plus: LPS Assay for Monocyte Chemoattractant Protein-1 (MCP1) Biomarker Activity (AID 2283081); settings: primary human HUVEC with PBMC; actives raise or lower the signal;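 as to AC50: secreted MCP-1 protein quantified by ELISA in culture supernatant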
Method in brief: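 Secreted MCP-1 read by ELISA at 24 h post-dosing in an LPS-activated co-culture of endothelial cells with peripheral blood mononuclear cells. Fits run in both directions, DMSO as baseline; parallel SRB staining tracks overt cytotoxicity.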

[16] = BSK_LPS_PGE2: BioMAP Diversity Plus: LPS Assay for Prostaglandin E2 (PGE2) Biomarker Activity (AID 2283082); settings: primary human HUVEC with PBMC; actives raise or lower the signal
Method in brief: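 Compounds were added to the LPS co-culture of endothelium and PBMC, and PGE2 was measured by ELISA after 24 h. Responses in either direction were fitted with DMSO as baseline.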

[17] = read-out: Macrophage colony-stimulating factor (MCSF), CSF1 (gene 1435); assay: BSK_LPS_MCSF: BioMAP Diversity Plus: LPS Assay for Macrophage colony-stimulating factor (MCSF) Biomarker Activity (AID 2283083); settings: primary human HUVEC with PBMC; actives raise or lower the signal
Method in brief: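 Bidirectional fitting against DMSO was applied to M-CSF levels read by ELISA at 24 h post-dose. The system pairs human umbilical vein endothelium with peripheral blood mononuclear cells; parallel SRB staining tracked cytotoxicity.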

[18] = read-out: Plasminogen activator inhibitor-1 (PAI1), SERPINE1 (gene 5054); assay: BSK_hDFCGF_PAI1: BioMAP Diversity Plus: hDFCGF Assay for Plasminogen activator inhibitor-1 (PAI1) Biomarker Activity (AID 2283066); settings: primary human foreskin fibroblasts; actives raise or lower the signal
Method in brief: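 Fibroblasts from human foreskin were treated with test chemical. After 24 h, PAI-1 was measured by ELISA. Activity was fitted in both directions relative to DMSO.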

Chain of E-selectin (Homo sapiens) (P16581 whole entry, looked up): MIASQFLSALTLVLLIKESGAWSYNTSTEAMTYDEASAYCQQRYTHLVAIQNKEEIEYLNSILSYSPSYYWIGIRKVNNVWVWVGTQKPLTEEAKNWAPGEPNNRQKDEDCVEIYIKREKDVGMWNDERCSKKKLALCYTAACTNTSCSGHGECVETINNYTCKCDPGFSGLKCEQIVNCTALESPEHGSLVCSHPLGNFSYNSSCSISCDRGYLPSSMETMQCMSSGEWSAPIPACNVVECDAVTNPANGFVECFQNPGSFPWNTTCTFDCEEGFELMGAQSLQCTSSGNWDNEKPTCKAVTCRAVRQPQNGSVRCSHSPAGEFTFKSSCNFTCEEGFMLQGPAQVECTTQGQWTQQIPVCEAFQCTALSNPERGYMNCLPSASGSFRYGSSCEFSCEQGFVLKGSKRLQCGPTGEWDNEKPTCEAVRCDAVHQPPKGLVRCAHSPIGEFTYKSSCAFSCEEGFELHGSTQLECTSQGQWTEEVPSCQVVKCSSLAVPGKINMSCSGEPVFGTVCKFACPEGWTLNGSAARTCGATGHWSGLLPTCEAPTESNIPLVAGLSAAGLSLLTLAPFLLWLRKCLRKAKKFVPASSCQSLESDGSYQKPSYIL

With `CCOP(=S)(OCC)SCS(=O)(=O)CC` the outcome [1] was “inactive”, the outcome [2] was “inactive” and the outcome [3] was “inactive”. The outcome [4] was “inactive”, the outcome [5] was “inactive” and the outcome [6] was “inactive”. The outcome [7] was “inactive”, the outcome [8] was “inactive” and the outcome [9] was “inactive”. The outcome [10] was “inactive”, the outcome (CD40, CD40 (gene 958)) was “inactive” and the outcome [11] was “inactive”. For the same compound, the outcome [12] was “inactive”, the outcome [13] was “inactive” and the outcome [14] was “inactive”. For the same compound, the outcome [15] was “inactive”, the outcome [16] was “inactive” and the outcome [17] was “inactive”.

In the case of `O=C(O)C(F)(F)OC(F)(F)C(F)(F)OC(F)(F)C(=O)O`, the outcome [1] was “inactive”, the outcome [2] was “inactive” and the outcome [3] was “inactive”. The outcome [5] was “inactive”, the outcome [6] was “inactive” and the outcome [8] was “inactive”. For the same compound, the outcome [9] was “inactive”, the outcome [10] was “inactive” and the outcome (CD40, CD40 (gene 958)) was “inactive”. The outcome [11] was “inactive”, the outcome [12] was “inactive” and the outcome [13] was “inactive”. For the same compound, the outcome [14] was “inactive”, the outcome [15] was “inactive” and the outcome [16] was “inactive”. For the same compound, the outcome [17] was “inactive”.

For `O=C(O)C(Cl)Cl`, the outcome [1] was “inactive”, the outcome [3] was “inactive” and the outcome [4] was “inactive”. For the same compound, the outcome [5] was “inactive”, the outcome [6] was “inactive” and the outcome [7] was “inactive”. For the same compound, the outcome [8] was “inactive”, the outcome [9] was “inactive” and the outcome [10] was “inactive”. The outcome (CD40, CD40 (gene 958)) was “inactive”, the outcome [11] was “inactive” and the outcome [12] was “inactive”. The outcome [13] was “inactive”, the outcome [14] was “inactive” and the outcome [15] was “inactive”. The outcome [16] was “inactive” and the outcome [17] was “inactive”.

For `O=S(=O)(F)C(F)(F)C(F)(F)C(F)(F)C(F)(F)C(F)(F)C(F)(F)C(F)(F)C(F)(F)F`, the outcome [1] was “inactive”, the outcome [2] was “inactive” and the outcome [3] was “inactive”. The outcome [4] was “inactive”, the outcome [5] was “inactive” and the outcome [6] was “inactive”. For the same compound, the outcome [8] was “inactive”, the outcome [9] was “inactive” and the outcome [10] was “inactive”. The outcome (CD40, CD40 (gene 958)) was “inactive”, the outcome [11] was “inactive” and the outcome [12] was “inactive”. The outcome [13] was “inactive”, the outcome [14] was “inactive” and the outcome [15] was “inactive”. The outcome [16] was “inactive” and the outcome [17] was “inactive”.

With `NC(=O)C(F)(F)C(F)(F)F` the outcome [1] was “inactive”, the outcome [18] was “inactive” and the outcome [3] was “inactive”. For the same compound, the outcome [5] was “inactive”, the outcome [6] was “inactive” and the outcome [8] was “inactive”. The outcome [9] was “inactive”, the outcome [10] was “inactive” and the outcome (CD40, CD40 (gene 958)) was “inactive”. The outcome [11] was “inactive”, the outcome [12] was “inactive” and the outcome [13] was “inactive”. The outcome [14] was “inactive”, the outcome [15] was “inactive” and the outcome [16] was “inactive”. The outcome [17] was “inactive”.

For `ClC(Cl)=C(c1ccc(Cl)cc1)c1ccccc1Cl`, the AC50 [1] was 3.83 µM (active), the AC50 [3] was 3.5 µM (active) and the AC50 [4] was 6.86 µM (active). For the same compound, the AC50 [5] was 7 µM (active), the AC50 [6] was 3.67 µM (active) and the AC50 [7] was 5.46 µM (active). The AC50 [8] was 7.15 µM (active), the AC50 [9] was 4.38 µM (active) and the AC50 [10] was 11.2 µM (active). The AC50 (CD40, CD40 (gene 958)) was 20 µM (active), the AC50 [11] was 33.4 µM (active) and the AC50 [12] was 20 µM (active). For the same compound, the AC50 [13] was 29.6 µM (active), the AC50 [14] was 26 µM (active) and the AC50 [15] was 29.6 µM (active). For the same compound, the outcome [16] was “inactive” and the AC50 [17] was 20 µM (active).

For `CCC(C)(C)c1ccc(O)cc1`, the outcome [1] was “inactive”, the outcome [2] was “inactive” and the outcome [3] was “inactive”. The outcome [4] was “inactive”, the outcome [5] was “inactive” and the outcome [6] was “inactive”. For the same compound, the outcome [7] was “inactive”, the outcome [8] was “inactive” and the outcome [9] was “inactive”. The outcome [10] was “inactive”, the outcome (CD40, CD40 (gene 958)) was “inactive” and the outcome [11] was “inactive”. The outcome [12] was “inactive”, the outcome [13] was “inactive” and the outcome [14] was “inactive”. The outcome [15] was “inactive”, the outcome [16] was “inactive” and the outcome [17] was “inactive”.
